Test results as given in PubChem BioAssay AID1159580 (chemical genetic matrix, 2015).
Where “and” joins values, the source holds several entries; their conditions need not be identical. Identical values can stand only once. The campaign covered roughly 5,500 compounds. About 2,000 (36%) were called active. Another 18% or so got no clear call; they are omitted. No stated cut-off is given here; in the data, active means normalized growth mostly below about 0.91 (no sharp cut-off); inconclusive means no clear call, values can overlap the other calls; inactive means mostly above about 0.92. The list shows a part of the results.

Assay: chemical genetic growth profiling, strain panel (AID 1159580);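 further: tested at 20 µM; growth read once vehicle control cultures reached saturation at 30 °C; 1 = growth at the plate median or of vehicle wells; lower values mean less growth of the strain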
Conditions: S. cerevisiae deletion strains, growth OD

Measured: normalized growth

CN=C(NC#N)NCCSCc1nc[nH]c1C
inactive: locus YAL013W, strain DEP1, hits give low values 0.997 | locus YAL021C, strain ccr4, hits give low values 1 | locus YAL026C, strain drs2, hits give low values 0.997 | locus YAL030W, strain snc1, hits give low values 0.998 | locus YAL040C, strain CLN3, hits give low values 1.01 | locus YBL061C, strain skt5, hits give low values 0.991 | locus YBR009C, strain hhf1, hits give low values 0.998 | locus YBR021W, strain FUR4, hits give low values 0.993 | locus YBR023C, strain chs3, hits give low values 0.996 | locus YBR171W, strain sec66, hits give low values 0.996 | locus YBR229C, strain ROT2, hits give low values 0.969 | locus YBR231C, strain swc5, hits give low values 1 | locus YBR279W, strain paf1, hits give low values 0.996 | locus YCL011C, strain gbp2, hits give low values 0.993 | locus YCL016C, strain dcc1, hits give low values 0.989 | locus YCL029C, strain bik1, hits give low values 0.979 | locus YCL061C, strain MRC1, hits give low values 1 | locus YCL069W, strain vba3, hits give low values 1.01 | locus YCR088W, strain abp1, hits give low values 0.998 | locus YDL005C, strain med2, hits give low values 1.01 | locus YDL035C, strain GPR1, hits give low values 1.01 | locus YDL040C, strain nat1, hits give low values 1.01 | locus YDL074C, strain BRE1, hits give low values 1.01 | locus YDL101C, strain DUN1, hits give low values 0.984 | locus YDL134C, strain PPH21, hits give low values 1 | locus YDL185W, strain tfp1, hits give low values 0.977 | locus YDL192W, strain arf1, hits give low values 0.995 | locus YDR001C, strain nth1, hits give low values 1 | locus YDR069C, strain doa4, hits give low values 0.997 | locus YDR101C, strain arx1, hits give low values 0.992 | locus YDR137W, strain rgp1, hits give low values 1.01 | locus YDR150W, strain NUM1, hits give low values 1 | locus YDR159W, strain sac3, hits give low values 0.997 | locus YDR162C, strain NBP2, hits give low values 0.994 | locus YDR195W, strain ref2 0.976 | locus YDR297W, strain sur2, hits give low values 0.997 | locus YDR318W, strain mcm21, hits give low values 0.999 | locus YDR334W, strain swr1, hits give low values 0.996 | locus YDR335W, strain msn5, hits give low values 1.01 | locus YDR363W, strain ESC2, hits give low values 0.998 | locus YDR388W, hits give low values 0.991 | locus YDR392W, strain spt3, hits give low values 0.905 | locus YDR502C, strain sam2, hits give low values 1.02 | locus YEL003W, strain gim4, hits give low values 1.01 | locus YEL037C, strain rad23, hits give low values 0.998 | locus YEL061C, strain CIN8 (second series), hits give low values 1 | locus YEL061C, strain CIN8, hits give low values 0.998 | locus YER002W, strain NOP16, hits give low values 1.02 | locus YER015W, strain faa2, hits give low values 1.01 | locus YER016W, strain bim1, hits give low values 1 | locus YER110C, hits give low values 0.975 | locus YER111C, strain swi4, hits give low values 0.993 | locus YER155C, strain BEM2 (second series), hits give low values 0.97 | locus YER155C, strain BEM2, hits give low values 0.99 | locus YER167W, strain BCK2, hits give low values 0.997 | locus YFR010W, strain ubp6, hits give low values 1 | locus YGL078C, strain dbp3, hits give low values 0.989 | locus YGL086W, strain mad1, hits give low values 1 | locus YGL167C, strain pmr1, hits give low values 0.995 | locus YGL173C, strain kem1, hits give low values 0.997 | locus YGL227W, strain vid30, hits give low values 0.991 | locus YGL240W, strain doc1, hits give low values 0.986 | locus YGL248W, strain PDE1, hits give low values 0.993 | locus YGL253W, strain hxk2, hits give low values 0.997 | locus YGR078C, strain PAC10, hits give low values 0.996 and 1.01 | locus YGR135W, strain pre9, hits give low values 0.992 | locus YGR229C, strain SMI1, hits give low values 0.996 | locus YGR252W, strain gcn5, hits give low values 1.1 | locus YHR013C, strain ard1, hits give low values 0.972 | locus YHR027C, strain rpn1, hits give low values 0.993 | locus YHR030C, strain SLT2, hits give low values 0.977 and 1.03 | locus YHR079C, strain IRE1 (second series), hits give low values 0.986 | locus YHR079C, strain IRE1, hits give low values 1.07 | locus YHR094C, strain hxt1, hits give low values 0.99 | locus YHR129C, strain ARP1, hits give low values 0.985 | locus YHR142W, strain chs7, hits give low values 0.998 | locus YHR200W, strain rpn10, hits give low values 0.99 | locus YIL066C, strain RNR3, hits give low values 0.998 | locus YIL073C, strain SPO22, hits give low values 1.01 | locus YIL125W, strain kgd1, hits give low values 0.992 | locus YIR030C, strain dcg1, hits give low values 0.991 | locus YJL092W, strain hpr5, hits give low values 0.994 | locus YJL095W, strain BCK1 (second series), hits give low values 0.996 | locus YJL095W, strain BCK1, hits give low values 0.952 and 1.02 | locus YJL115W, strain asf1, hits give low values 1 | locus YJL129C, strain trk1, hits give low values 1.01 | locus YJL134W, strain LCB3, hits give low values 0.996 | locus YJL154C, strain vps35, hits give low values 1.01 | locus YJL164C, strain tpk1, hits give low values 0.992 | locus YJL166W, strain qcr8, hits give low values 1 | locus YJL168C, strain set2, hits give low values 0.983 | locus YJL187C, strain SWE1 (second series), hits give low values 0.988 | locus YJL187C, strain SWE1, hits give low values 1 | locus YJR043C, strain POL32, hits give low values 0.98 | locus YJR066W, strain TOR1, hits give low values 0.997
